Experimental findings from PubChem BioAssay (EPA / NIEHS) are described below.

Calls of active or inactive are those of the source. Rule for the calls: active = hit-call score of the fitted dose curve at least 0.9, where 1 is the maximum; inactive = score below 0.9.

Holding throughout (conditions): mRNA level, 48 h; actives raise or lower the signal
Read-out in assay [1]: matrix metalloproteinase-3 (MMP3), MMP3 (gene 4314)
Briefly: LTEA_HepaRG_MMP3: Life Technologies and Expression Analysis (LTEA) Assay for matrix metalloproteinase-3 (MMP3) using HepaRG (AID 2283519). In outline:
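Fluidigm-based TaqMan qRT-PCR, normalized to ACTB, GAPDH and POLR2A and fitted bidirectionally versus 0.5% DMSO, measured transcript levels. Treatment: duplicate 48 h exposures of HepaRG cells, ~100,000/well, to eight half-log concentrations topping at 100 uM.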

Read-out in assay [2]: Paternally Expressed 10 (PEG10), PEG10 (gene 23089)
Briefly: LTEA_HepaRG_PEG10: Life Technologies and Expression Analysis (LTEA) Assay for Paternally Expressed 10 (PEG10) using HepaRG (AID 2283520).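 For AC50: PEG10 transcript by qRT-PCR normalised to ACTB GAPDH and POLR2A.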 In outline:
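PEG10 transcript measured by Fluidigm qRT-PCR, normalized to three housekeeping genes, in HepaRG cells treated 48 h (highest 100 uM, half-log steps, 0.5% DMSO vehicle). Cells plated 48 h before switching to serum-free induction medium.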

Read-out in assay [3]: Nuclear factor NF-kappa-B p105 subunit (Homo sapiens) (UniProt P19838)
The assay is described as follows: LTEA_HepaRG_NFKB1: Life Technologies and Expression Analysis (LTEA) Assay for Nuclear Factor Kappa B Subunit 1 (NFKB1) using HepaRG (AID 2283521). The essentials:
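Differentiated human HepaRG cells were exposed for 48 h in serum-free induction medium to eight concentrations (top 100 uM, half-log steps, 0.5% DMSO), in duplicate. NFKB1 mRNA was measured by TaqMan qRT-PCR, normalized to ACTB/GAPDH/POLR2A, and fitted bidirectionally against DMSO.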

Read-out in assay [4]: Protein phosphatase 2A (PPP2R4), PTPA (gene 5524)
Briefly: LTEA_HepaRG_PPP2R4: Life Technologies and Expression Analysis (LTEA) Assay for Protein phosphatase 2A (PPP2R4) using HepaRG (AID 2283522). In outline: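 Expression was quantified by Fluidigm qRT-PCR normalised to three housekeeping genes after 48 h treatment. Human HepaRG cells received an 8-point series from 100 µM downward by half-logs, in duplicate with 0.5% DMSO vehicle and 1 mM phenobarbital as induction control.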

Read-out in assay [5]: Phosphatase and tensin (PTEN), PTEN (gene 5728)
The assay is described as follows: LTEA_HepaRG_PTEN: Life Technologies and Expression Analysis (LTEA) Assay for Phosphatase and tensin (PTEN) using HepaRG (AID 2283523). In outline:
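Read-out: TaqMan qRT-PCR of PTEN transcript, normalized to three housekeeping genes, fitted in both directions against 0.5% DMSO. Differentiated human HepaRG cultures received chemicals for 48 h, eight-point half-log series topping at 100 uM.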

Read-out in assay [6]: solute carrier (SLC22A1), SLC22A1 (gene 6580)
The assay is described as follows: LTEA_HepaRG_SLC22A1: Life Technologies and Expression Analysis (LTEA) Assay for solute carrier (SLC22A1) using HepaRG (AID 2283524). In outline:
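Transcript level of SLC22A1 quantified by qRT-PCR (normalized to three housekeeping genes) after 48 h chemical exposure of HepaRG cells, eight concentrations up to 100 µM, half-log steps, 0.5% DMSO vehicle. Gain or loss relative to DMSO fitted bidirectionally.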

Read-out in assay [7]: NAD(P)H dehydrogenase [quinone] 1 (NQO1), NQO1 (gene 1728)
The assay is described as follows: LTEA_HepaRG_NQO1: Life Technologies and Expression Analysis (LTEA) Assay for NAD(P)H dehydrogenase [quinone] 1 (NQO1) using HepaRG (AID 2283526). In outline:
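NQO1 transcript induction or loss measured by TaqMan qRT-PCR, referenced to three housekeeping genes and fitted bidirectionally against 0.5% DMSO. HepaRG cultures exposed 48 h, duplicate, eight-point half-log series, top 100 uM.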

Read-out in assay [8]: Nuclear factor erythroid 2-related factor 2 (Homo sapiens) (UniProt Q16236)
The assay is described as follows: LTEA_HepaRG_NFE2L2: Life Technologies and Expression Analysis (LTEA) Assay for Nuclear factor erythroid 2-related factor 2 (NFE2L2) Transcription Factor using HepaRG (AID 2283527).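 Note: TaqMan qRT-PCR transcript level normalised to ACTB GAPDH and POLR2A housekeeping genes.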 In outline: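 NFE2L2 transcript level was read by qRT-PCR (housekeeping ACTB/GAPDH/POLR2A normalisation) after 48 h chemical treatment of HepaRG in serum-free induction medium. Duplicate 8-point half-log curves, top 100 uM, 0.5% DMSO vehicle; up- or down-regulation fitted against vehicle.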

Read-out in assay [9]: succinate dehydrogenase complex iron sulfur subunit B (SDHB), SDHB (gene 6390)
Briefly: LTEA_HepaRG_SDHB: Life Technologies and Expression Analysis (LTEA) Assay for succinate dehydrogenase complex iron sulfur subunit B (SDHB) using HepaRG (AID 2283528). In outline: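 HepaRG, 48 h exposure, 8-pt half-log series from 100 uM in 0.5% DMSO, duplicates. Readout: SDHB mRNA by Fluidigm qRT-PCR vs housekeeping genes; bidirectional fit relative to DMSO.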

Read-out in assay [10]: solute carrier (SLCO1B1), SLCO1B1 (gene 10599)
Briefly: LTEA_HepaRG_SLCO1B1: Life Technologies and Expression Analysis (LTEA) Assay for solute carrier (SLCO1B1) using HepaRG (AID 2283530). The essentials:
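Human HepaRG cultures treated for 48 h with an eight-concentration half-log series topping at 100 uM; SLCO1B1 measured by qRT-PCR and fitted bidirectionally relative to DMSO.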

Read-out in assay [11]: sulfotransferase 2A1 (SULT2A1), SULT2A1 (gene 6822)
The assay is described as follows: LTEA_HepaRG_SULT2A1: Life Technologies and Expression Analysis (LTEA) Assay for sulfotransferase 2A1 (SULT2A1) using HepaRG (AID 2283531). The essentials: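 Gene-expression endpoint in a human liver cell line: SULT2A1 mRNA change after 48 h chemical treatment, curves fitted in both directions relative to 0.5% DMSO vehicle. Concentrations spanned eight half-log steps from 100 uM.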

Read-out in assay [12]: Transforming Growth Factor (TGFA), TGFA (gene 7039)
Briefly: LTEA_HepaRG_TGFA: Life Technologies and Expression Analysis (LTEA) Assay for Transforming Growth Factor (TGFA) using HepaRG (AID 2283532). In outline:
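TGFA transcript quantified by qRT-PCR (Fluidigm arrays) against three housekeeping genes, after 48 hours chemical treatment of HepaRG cells. Top concentration 100 uM with half-log dilutions, 8 points, duplicates, 0.5% DMSO.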

Read-out in another assay: TIMP1, TIMP1 (gene 7076)
The assay is described as follows: LTEA_HepaRG_TIMP1: Life Technologies and Expression Analysis (LTEA) Assay for TIMP1 using HepaRG (AID 2283534).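 Note: TaqMan qRT-PCR signal normalized to ACTB GAPDH and POLR2A housekeeping genes.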 In outline: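 TIMP1 induction or repression in HepaRG cells after 48 h chemical exposure (eight concentrations, highest 100 uM), assessed by normalized qRT-PCR with bidirectional fitting to DMSO controls.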

Read-out in assay [13]: Tumor necrosis factor receptor 1 (TNFRSF1A), TNFRSF1A (gene 7132)
The assay is described as follows: LTEA_HepaRG_TNFRSF1A: Life Technologies and Expression Analysis (LTEA) Assay for Tumor necrosis factor receptor 1 (TNFRSF1A) using HepaRG (AID 2283535). The essentials: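 Assay uses 48 h chemical treatment of differentiated HepaRG monolayers, tested in duplicate at eight concentrations from 100 uM downward in 0.5% DMSO. mRNA is normalized to ACTB, GAPDH and POLR2A, with induction or suppression fitted relative to vehicle.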

Read-out in assay [14]: Thyroid Hormone Responsive (THRSP), THRSP (gene 7069)
The assay is described as follows: LTEA_HepaRG_THRSP: Life Technologies and Expression Analysis (LTEA) Assay for Thyroid Hormone Responsive (THRSP) using HepaRG (AID 2283536). The essentials:
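THRSP transcript quantified by Fluidigm qRT-PCR against three housekeeping genes after 48 h chemical exposure of HepaRG cells in serum-free induction medium; eight-point half-log series, top 100 uM, 0.5% DMSO vehicle, duplicate wells.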

Read-out in assay [15]: Cellular tumor antigen p53 (Homo sapiens) (UniProt P04637)
The assay is described as follows: LTEA_HepaRG_TP53: Life Technologies and Expression Analysis (LTEA) Assay for Tumor Protein P53 (TP53) using HepaRG (AID 2283537). In outline: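 HepaRG, 48 h exposure, top 100 uM, half-log 8-point, 0.5% DMSO vehicle, duplicates. Read: TP53 mRNA by TaqMan qRT-PCR, normalised to ACTB/GAPDH/POLR2A; bidirectional fit vs DMSO.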

Read-out in assay [16]: UDP glucuronosyltransferase (UGT1A1), UGT1A1 (gene 54658)
The assay is described as follows: LTEA_HepaRG_UGT1A1: Life Technologies and Expression Analysis (LTEA) Assay for UDP glucuronosyltransferase (UGT1A1) using HepaRG (AID 2283538). The essentials: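 UGT1A1 transcript level, measured by qRT-PCR with three housekeeping genes for normalization, after 48 h treatment of human HepaRG cells (0.5% DMSO, duplicates, up to 100 uM, half-log steps, 8 points). Curves fit both directions against DMSO baseline.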

Read-out in assay [17]: Signal transducer and activator of transcription 3 (Homo sapiens) (UniProt P40763)
Briefly: LTEA_HepaRG_STAT3: Life Technologies and Expression Analysis (LTEA) Assay for Signal transducer and activator of transcription (STAT3) using HepaRG (AID 2283529). In outline:
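STAT3 transcript quantified by qRT-PCR against three housekeeping genes (ACTB, GAPDH, POLR2A), fitted both directions relative to DMSO. HepaRG cultures exposed 48 h to eight half-log concentrations, top 100 uM, 0.5% DMSO, serum-free induction medium.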

Read-out in assay [18]: Transforming Growth Factor (TGFB1), TGFB1 (gene 7040)
Briefly: LTEA_HepaRG_TGFB1: Life Technologies and Expression Analysis (LTEA) Assay for Transforming Growth Factor (TGFB1) Transporter using HepaRG (AID 2283533). In outline:
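Eight-point concentration-response (max 100 uM, half-log) in HepaRG under serum-free induction conditions, 48 h. TGFB1 mRNA by qRT-PCR, housekeeping-normalized.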

Read-out in assay [19]: Pyruvate Dehydrogenase Kinase 4 (PDK4), PDK4 (gene 5166)
Briefly: LTEA_HepaRG_PDK4: Life Technologies and Expression Analysis (LTEA) Assay for Pyruvate Dehydrogenase Kinase 4 (PDK4) using HepaRG (AID 2283525). The essentials: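 Readout is qRT-PCR of PDK4 transcript, normalized to three housekeeping genes, with bidirectional fitting against 0.5% DMSO vehicle. Differentiated HepaRG cells were treated 48 h in serum-free induction medium, duplicate wells, eight-point half-log series topping at 100 uM.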

Sequence of Cellular tumor antigen p53 (Homo sapiens) (P04637 whole entry, looked up): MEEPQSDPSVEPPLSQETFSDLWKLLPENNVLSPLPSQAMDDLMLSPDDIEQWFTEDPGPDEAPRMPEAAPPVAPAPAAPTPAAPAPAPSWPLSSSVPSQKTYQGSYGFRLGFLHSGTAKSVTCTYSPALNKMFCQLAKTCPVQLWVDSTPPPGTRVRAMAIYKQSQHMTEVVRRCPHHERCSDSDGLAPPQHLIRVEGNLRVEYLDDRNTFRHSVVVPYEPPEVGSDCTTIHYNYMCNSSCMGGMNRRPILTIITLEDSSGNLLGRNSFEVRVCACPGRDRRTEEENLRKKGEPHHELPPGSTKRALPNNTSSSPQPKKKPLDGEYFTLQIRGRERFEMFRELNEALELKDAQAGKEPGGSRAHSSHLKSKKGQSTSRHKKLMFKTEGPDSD
Sequence of Nuclear factor NF-kappa-B p105 subunit (Homo sapiens) (P19838 whole entry, looked up): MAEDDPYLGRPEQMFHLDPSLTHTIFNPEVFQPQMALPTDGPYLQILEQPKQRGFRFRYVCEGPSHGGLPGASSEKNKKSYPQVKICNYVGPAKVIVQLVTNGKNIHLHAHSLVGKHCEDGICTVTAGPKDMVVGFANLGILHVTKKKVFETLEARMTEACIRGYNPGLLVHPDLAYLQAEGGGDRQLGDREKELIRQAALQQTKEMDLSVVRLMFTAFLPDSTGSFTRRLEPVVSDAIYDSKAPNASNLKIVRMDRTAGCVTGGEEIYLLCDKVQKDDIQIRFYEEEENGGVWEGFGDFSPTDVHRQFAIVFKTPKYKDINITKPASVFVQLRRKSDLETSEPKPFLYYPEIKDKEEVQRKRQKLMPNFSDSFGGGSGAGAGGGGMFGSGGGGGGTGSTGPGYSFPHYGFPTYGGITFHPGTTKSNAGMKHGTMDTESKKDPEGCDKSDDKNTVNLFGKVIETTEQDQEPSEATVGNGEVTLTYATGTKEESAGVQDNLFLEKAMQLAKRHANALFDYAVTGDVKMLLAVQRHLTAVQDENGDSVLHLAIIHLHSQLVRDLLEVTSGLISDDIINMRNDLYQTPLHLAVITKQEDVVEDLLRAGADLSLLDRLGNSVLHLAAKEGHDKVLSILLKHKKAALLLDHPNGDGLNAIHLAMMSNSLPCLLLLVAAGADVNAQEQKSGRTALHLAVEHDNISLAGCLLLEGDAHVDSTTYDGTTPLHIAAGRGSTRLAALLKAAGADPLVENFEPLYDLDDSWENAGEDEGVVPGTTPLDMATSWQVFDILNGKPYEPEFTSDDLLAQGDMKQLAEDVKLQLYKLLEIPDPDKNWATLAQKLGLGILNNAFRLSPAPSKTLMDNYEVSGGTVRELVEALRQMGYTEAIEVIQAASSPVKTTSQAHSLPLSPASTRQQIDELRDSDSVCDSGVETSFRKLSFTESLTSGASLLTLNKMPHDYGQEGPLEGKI
Sequence of Nuclear factor erythroid 2-related factor 2 (Homo sapiens) (Q16236 whole entry, looked up): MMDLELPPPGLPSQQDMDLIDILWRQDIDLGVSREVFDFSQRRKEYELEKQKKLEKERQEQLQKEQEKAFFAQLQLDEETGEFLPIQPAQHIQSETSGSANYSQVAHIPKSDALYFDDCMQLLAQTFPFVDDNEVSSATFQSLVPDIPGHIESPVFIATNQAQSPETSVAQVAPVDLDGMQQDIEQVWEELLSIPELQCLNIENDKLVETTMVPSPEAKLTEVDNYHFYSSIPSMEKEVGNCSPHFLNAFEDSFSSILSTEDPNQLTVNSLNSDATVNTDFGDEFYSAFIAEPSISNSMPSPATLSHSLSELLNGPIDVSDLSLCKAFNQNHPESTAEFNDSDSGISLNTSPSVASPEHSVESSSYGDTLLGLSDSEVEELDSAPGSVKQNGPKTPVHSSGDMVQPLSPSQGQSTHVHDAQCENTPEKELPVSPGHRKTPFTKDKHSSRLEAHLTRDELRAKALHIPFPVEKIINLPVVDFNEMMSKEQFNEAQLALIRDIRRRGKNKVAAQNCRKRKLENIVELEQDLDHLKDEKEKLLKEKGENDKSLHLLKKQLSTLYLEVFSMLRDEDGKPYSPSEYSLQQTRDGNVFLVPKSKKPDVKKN
Sequence of Signal transducer and activator of transcription 3 (Homo sapiens) (P40763 whole entry, looked up): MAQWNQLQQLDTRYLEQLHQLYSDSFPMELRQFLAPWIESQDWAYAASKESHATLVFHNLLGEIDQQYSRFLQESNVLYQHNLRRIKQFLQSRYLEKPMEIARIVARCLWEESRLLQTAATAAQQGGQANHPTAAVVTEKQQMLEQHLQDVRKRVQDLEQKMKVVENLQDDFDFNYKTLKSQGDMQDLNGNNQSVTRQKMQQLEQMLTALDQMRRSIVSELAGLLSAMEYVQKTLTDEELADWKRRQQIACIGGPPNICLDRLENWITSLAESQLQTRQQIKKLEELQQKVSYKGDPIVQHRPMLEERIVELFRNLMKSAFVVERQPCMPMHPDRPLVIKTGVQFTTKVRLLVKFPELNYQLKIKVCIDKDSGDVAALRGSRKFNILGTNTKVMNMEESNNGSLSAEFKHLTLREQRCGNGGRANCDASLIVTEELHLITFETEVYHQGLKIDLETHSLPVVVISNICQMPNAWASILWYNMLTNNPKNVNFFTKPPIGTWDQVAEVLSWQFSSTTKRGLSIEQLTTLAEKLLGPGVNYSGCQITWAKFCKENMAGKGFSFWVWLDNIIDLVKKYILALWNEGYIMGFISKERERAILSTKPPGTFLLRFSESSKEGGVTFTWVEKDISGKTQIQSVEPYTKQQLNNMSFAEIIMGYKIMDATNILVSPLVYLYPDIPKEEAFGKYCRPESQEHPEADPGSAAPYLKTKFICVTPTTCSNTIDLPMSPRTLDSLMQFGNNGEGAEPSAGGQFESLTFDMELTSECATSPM

Consider `O=C(N[C@@H](Cc1ccccc1)[C@@H](O)C(=O)N1C[C@@H](O)[C@@H](O)C1)c1cc2cc(Cl)ccc2[nH]1`, for which the result in [1], in assay [3], in assay [4], in assay [5], in assay [6] and in [7] was inactive. In addition, the outcome is “inactive” in assay [8]; “inactive” in assay [9]; “inactive” in [10]; “inactive” in assay [11]; “inactive” in [12]; “inactive” with TIMP1, TIMP1 (gene 7076). Further, the compound was classed as inactive in [13] and in [16]. Besides, the half-maximal activity concentration (AC50) is 50 µM (active) in assay [2], 88.6 µM (active) in assay [14] and 50 µM (active) in assay [15].

For the compound `CCCCCCCCCCC`, the compound was called inactive in assay [1], in [2], in [3], in [4], in [5] and in assay [6]. For the same compound, the result in assay [7], in [8], in assay [9], in [17], in assay [10] and in [11] was inactive. The outcome in assay [12] is “inactive”; in assay [18], “inactive”; in the assay with TIMP1, TIMP1 (gene 7076) it was “inactive”; in assay [13], “inactive”; in assay [14], “inactive”; in assay [15], “inactive”. Besides, in assay [16], the result was inactive.

Turning to `Nc1nc(N)c2nc(CNc3ccc(C(=O)N[C@@H](CCC(=O)O)C(=O)O)cc3)cnc2n1`, the call in assay [1], in assay [2], in assay [3], in [5], in [6] and in assay [7] was inactive. The outcome in assay [8] was “inactive”; in assay [10] it was “inactive”; in assay [12], “inactive”; in assay [18], “inactive”; in the assay with TIMP1, TIMP1 (gene 7076), “inactive”; in assay [13] it was “inactive”. Further, the outcome in assay [15] and in assay [16] was inactive. Moreover, the figures for the AC50 in assay [19] and in assay [11] were 0.0967 µM (active) and 0.0974 µM (active), respectively.

On to `CC1=C(/C=C/C(C)=C/C=C/C(C)=C/CO)C(C)(C)CCC1`, for which the AC50 was 23.1 µM (active) in assay [1], 10.4 µM (active) in assay [6], 52.2 µM (active) in [7] and 52.2 µM (active) in [11]. Moreover, the compound was classed as inactive in assay [2], in assay [3], in assay [4], in [5], in assay [19] and in assay [8]. Moreover, the outcome is “inactive” in [10]; “inactive” in assay [12]; “inactive” in assay [18]; “inactive” with TIMP1, TIMP1 (gene 7076); “inactive” in [13]; “inactive” in assay [14]. Further, the outcome in assay [15] was inactive.
